# Measured values taken from PubChem BioAssay (NCATS).
# Inconclusive results are not listed. Calls of active or inactive are those of the source. Calls come from the whole dose curve; as a rule, active = well fitted inhibition curve with a large enough effect; inconclusive = small, poorly fitted or top-dose-only effect; inactive = flat fitted curve, though single readings scatter. Square brackets hold non-standard residues; d marks the D form. Peptide text beside a SMILES is read from it. PhLac = O=C(O)[CH](O)Cc1ccccc1; NMeV = CN[CH](C(=O)O)C(C)C
# System: CRL-7250
# Experiment: qHTS assay to identify novel small-molecules to repurpose for Merkel cell carcinoma treatment (AID 1296009); note: nearly all actives have a fitted effect of over 60% in size
# Details: MCC and control cell lines, CellTiter-Glo viability, 72 h; series mostly up to 92 µM; activity change, negative = cytotoxicity: at the top concentration
# Method in brief: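 Dose-response viability screen; 72 hr exposure at 37 degree celsius; CellTiter-Glo added, 10 min room temperature, luminescence read; RLUs scaled between no-cell and DMSO wells.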
row,SMILES,outcome
1,Cn1nccc1Nc1nccc(-c2ccn([C@H](CO)c3ccc(Cl)c(F)c3)c(=O)c2)n1,inactive
2,C=CC(=O)N1CC(N2CCN(C(=O)CNc3cc(C4CC4)c(Cl)cc3O)CC2)C1,inactive
3,O=S(=O)(Nc1ccccn1)c1ccc(N=Cc2c(O)[nH]c3ccc4ncsc4c23)cc1,inactive [at 9.27 µM]
4,COc1cccc(OC)c1-c1nc(C(=O)N[C@@H](CC(C)C)C(=O)O)cn1-c1ccnc2cc(Cl)ccc12,inactive
5,CC(C)(O)C1OC1C1=CC(=O)C2(C)OC2C1O (centres undefined),inactive
6,CCOC(=O)c1sc(NC(=O)[C@H](C(C)C)n2c(=O)[nH]c3ccccc3c2=O)nc1C,inactive
7,NC(=O)NCCCC(NC(=O)Cc1ccccc1)C(=O)O (centres undefined),inactive
8,C=C1CCC[C@]2(C)C[C@]3(O)OC(=O)C(C)=C3C[C@@H]12,inactive
9,CC1=C2C(=O)C=C(CO)[C@@H]2[C@H]2OC(=O)[C@H](C)[C@@H]2[C@@H](O)C1,inactive
10,C=C1CC/C=C(/CO)C(=O)C[C@@H]2[C@@H]1C[C@@]2(C)COC(C)=O,inactive
11,CC1(C)CC=C(c2cnc3ccccc3c2)c2cc(C(=O)Nc3ccc(C(=O)O)cc3)ccc21,inactive
12,CC(C/C=C/C(C)(C)O)C1CCC(C)(O)C(O)C1 (centres undefined),inactive
13,C=C(C(=O)OC)C1C(O)CC2(C)C(=O)CCC(O)(CO)C2C1O (centres undefined),inactive
14,O=C(O)c1cc(C(F)(F)F)ccc1N1CC[C@H](OCc2ccccn2)C1,inactive
15,C[C@H](/C=C/[C@@]1(O)[C@H](C)CC(=O)CC1(C)C)O[C@@H]1O[C@H](CO[C@@H]2OC[C@@H](O)[C@H](O)[C@H]2O)[C@@H](O)[C@H](O)[C@H]1O,inactive [at 17.4 µM]
16,CC(=O)N[C@H]1[C@H](O[C@H]2CC[C@@]3(C)C(CC[C@]4(C)C3CC=C3C5CC(C)(C)CC[C@]5(C(=O)O)[C@H](O[C@@H]5O[C@H](CO)[C@@H](O)[C@H](O)[C@H]5O)C[C@]34C)C2(C)C)O[C@H](CO[C@@H]2OC[C@H](O)[C@H](O)[C@H]2O[C@@H]2OC[C@@H](O)[C@H](O)[C@H]2O)[C@@H](O)[C@@H]1O (some centres undefined),inactive [at 9.27 µM]
17,C=C1C(OC(C)=O)CCC2(C)CC3(O)OC(=O)C(C)=C3CC12 (centres undefined),inactive
18,O=C(O)/C=C/c1ccc(O[C@@H]2O[C@H](CO)[C@@H](O)[C@H](O)[C@H]2O)cc1,inactive
19,Cc1nc2cc(C(=O)NCc3ccccn3)nn2c(C)c1Cc1cccc(Cl)c1,inactive
20,CC(NC(=O)[C@H](Cc1ccccc1)NC(=O)OCc1ccccc1)C(=O)CF (some centres undefined),inactive
21,O=C(NCC1(N2CCN(c3ccccc3)CC2)CCOCC1)c1cccnc1Sc1ccccc1,inactive
22,O=C(/C=C/N1C[C@@H]2C[C@@H]1CN2c1ccccn1)c1ccccc1O,inactive
23,Cn1nc(C(C)(C)C)cc1C(=O)NC(Cc1cccc(Cl)c1)C(=O)NCC#N (centres undefined),inactive
24,CC1(C)CC[C@]2(C(=O)O)CC[C@]3(C)C(=CCC4[C@@]5(C)CC[C@H](O[C@H]6O[C@H](C(=O)O)[C@@H](O)[C@H](O[C@@H]7O[C@H](CO)[C@H](O)[C@H](O)[C@H]7O)[C@H]6O)C(C)(C)C5CC[C@]43C)[C@@H]2C1 (some centres undefined),inactive [at 9.27 µM]
25,CC(C)C(C(=O)N1CCCC1C(=O)O)N(C)C(=O)C(O)Cc1ccccc1 (centres undefined) (H-[PhLac]-[NMeV]-Pro-OH; configuration not given here),inactive
26,CCNC(=O)C1CC(F)(c2ccc(CN3CCCC3)c(F)c2)C1 (centres undefined),inactive
27,Cc1ccc2c(c1)C=Cc1cc(C)ccc1C2c1cn(Cc2ccc(C(=O)Nc3nn[nH]n3)o2)c(=O)[nH]c1=S,inactive
28,COc1cc(CCc2ccccc2)c(C(=O)O)c2c1CC(C(C)(C)O)O2 (centres undefined),inactive
29,Nc1nc2c(s1)CCN(Cc1ccc(Cl)cc1)CC2,inactive
